# Measurements reported in PubChem BioAssay.
# Active and inactive are the calls of the source.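 How the source made its calls: active means visually confirmed hit in the image check and inhibition above 20%; inconclusive means visually confirmed hit but inhibition not above 20%; inactive means no visual hit in the image check.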
# Experiment: inhibitors of E-selectin induction by TNFa, primary screen, imaging, HUVEC, immunofluorescence, MLSMR starter and 10KST1 sets (AID 487);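 on inhibition: signal is fraction of cell area covered by stained E-selectin grains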;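 on nuclei count: 100% = median nuclei count of all wells on the same plate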
# Conditions: HUVEC TNFalpha-induced E-selectin immunofluorescence imaging, at 2 µM; inhibition: stronger effect = higher value; nuclei count: measured here: cell number, toxicity
SMILES,nuclei count [%],inhibition
CC(=O)Nc1cccc(OCC(O)Cn2cnc3ccccc32)c1 (stereo not given),107,-23.9% (inactive)
Cc1ccc(N2CCN(CCc3nc4cc(NS(C)(=O)=O)ccc4n3C)CC2)cc1,122,21.6% (inactive)
COc1cc2c(cc1OC)C(c1cccnc1)CC(=O)N2 (stereo not given),117,-30.8% (inactive)
COc1ccc(S(=O)(=O)N2CCCC(C(=O)N3CCCCCC3)C2)cc1 (stereo not given),105,-8.6% (inactive)
COCCCNC(=O)CSc1ccc(Cl)cc1,80,10.2% (inactive)
CCOc1cc(C(=O)N(C)Cc2cc3ccccc3[nH]c2=O)cc(OCC)c1OCC,196,-205% (inactive)
CCOC(=O)CN1CC23C=CC(O2)C(C(=O)NC2CCCC2)C3C1=O (stereo not given),119,-66.9% (inactive)
O=C(CN1C(=O)c2ccccc2C1=O)Nc1ccccc1C(=O)N1CCCC1,97.4,-13.3% (inactive)
CCOC(=O)CSC1=C(C#N)C(c2ccc(C)o2)CC(=O)N1 (stereo not given),95,-60% (inactive)
CCCSc1nc2c(cnn2-c2ccc(C)cc2)c(=O)[nH]1,113,-17.4% (inactive)
Cc1cc(C(=O)N2CCN(c3ncccn3)CC2)cs1,110,0.9% (inactive)
Cc1cc(NC(=O)CSc2nc(CCC3CCCC3)nc3ccccc23)no1,90,-41% (inactive)
CCCC(CCC)C(=O)NCCN1CCOCC1,90.6,-22.1% (inactive)
CC(=O)NC(Cc1c[nH]c2ccccc12)C(=O)OCC(=O)Nc1cc(C)on1 (stereo not given),97.6,-0.6% (inactive)
COc1ccccc1OCC(=O)NCC1CCCCC1,102,28.4% (inactive)
CC1(C)CC(=O)c2sc(NS(C)(=O)=O)nc2C1,106,-56.1% (inactive)
CSC1=NCCN1C(=O)c1ccc(S(=O)(=O)N2CCCC2)cc1,105,-7.2% (inactive)
CC12CN3CC(C)(CN(C1)C3c1ccc(Cl)cc1Cl)C2=O (stereo not given),121,-21.6% (inactive)
CCOC(=O)c1ccc(NC(=O)CSC2=NC(=O)C(CC)C(=O)N2)cc1 (stereo not given),102,-104% (inactive)
O=C(C1CCCN(S(=O)(=O)c2cccnc2)C1)N1CCn2c1nc1ccccc12 (stereo not given),107,-57.5% (inactive)

SMILES,nuclei count [%],inhibition
COc1ccc(C)cc1NC(=O)CN(Cc1nnc(-c2ccc(Cl)cc2)o1)C1CCCC1,110,-43.8% (inactive)
Cc1occc1-c1nc(-c2ccncc2)no1,126,-46.6% (inactive)
Cn1c(=O)c2c(nc(SCC(=O)NCc3ccco3)n2C)n(C)c1=O,100,-63.1% (inactive)
CCCCP(=O)(CCCC)Cc1ccccc1O,97.4,-39.4% (inactive)
CN(C)c1nc(N)nc(-c2nc3ccccc3s2)n1,122,-96.9% (inactive)
Cc1ccc(NC(=O)c2ccco2)c(NC(=O)c2cccs2)c1,111,-119% (inactive)
Nn1c(SCC(=O)Nc2ccc(F)cc2)nnc1-c1cccnc1,108,-112% (inactive)
CCOC(=O)c1ccccc1NC1c2ccccc2C(=O)N1C1CCN(C(=O)OCC)CC1 (stereo not given),109,-10.1% (inactive)
CC(Sc1nc(-c2ccccc2)cc(C(F)(F)F)n1)C(=O)N1CCCC1 (stereo not given),133,-83% (inactive)
Clc1ccc(Nc2ncnc3c2cnn3-c2ccccc2)cc1,105,-14.4% (inactive)
Cc1csc(SCCn2c(N3CCCC3)nc3c2c(=O)[nH]c(=O)n3C)n1,127,-26.1% (inactive)
CC(CCc1ccccc1)NCc1ccncc1 (stereo not given),130,-75.4% (inactive)
CCCCCSc1nc2c(cnn2-c2ccccc2)c(=O)[nH]1,125,-35.9% (inactive)
Cc1ccc2c(c1)CCCN2C(=O)Nc1ccc2c(c1)OCO2,102,-34.4% (inactive)
CCc1c(C(=O)N2CCOCC2)csc1C,104,-4.5% (inactive)
Cc1c(-n2c(CN3C(=O)c4ccccc4C3=O)nc3ccccc3c2=O)c(=O)n(-c2ccccc2)n1C,95.8,77.1% (inactive)
Cn1c(=O)[nH]c(=O)c2c1ncn2CCN1CCOCC1,102,-6.5% (inactive)
CC1C(=O)C(C)C(c2cccs2)NC1c1cccs1 (stereo not given),87.4,13.7% (inactive)
CCOC(=O)c1ccc(NS(=O)(=O)c2ccc3c(c2)CCCN3C(C)=O)cc1,125,-93.7% (inactive)
O=C(Nc1sc2c(c1C(=O)NCc1ccco1)CCCC2)c1ccc2c(c1)OCO2,117,-56% (inactive)
